Reference: PubChem BioAssay (EPA / NIEHS)
Active and inactive are the calls of the source. How the source made its calls: active means hit-call score of the fitted dose curve at least 0.9, where 1 is the maximum; inactive means score below 0.9.

Target: Hypoxia-inducible factor 1-alpha (Homo sapiens) (UniProt Q16665)
Test: ATG_HIF1a_CIS: Attagene CIS-FACTORIAL HepG2 Assay for human Hypoxia Inducible Factor 1 (HIF1A) (AID 2282951)
Details: HepG2 Attagene cis-factorial HIF1a reporter transcription; actives raise or lower the signal
Experimental: ATG_CIS is a cell-based, multiplexed-readout assay that uses HepG2, a human liver cell line, with measurements taken at 24 hours after chemical dosing in a 24-well plate.ATG_HIF1a_CIS is one of 52 assay component(s) measured or calculated from the ATG_CIS assay. It is designed to make measurements of mRNA induction, a form of inducible reporter, as detected with fluorescence intensity signals by Reverse transcription polymerase chain reaction (RT-PCR) and Capillary electrophoresis technology.Data from the assay component ATG_HIF1a_CIS was analyzed into 1 assay endpoint. This assay endpoint, ATG_HIF1a_CIS, was analyzed with bidirectional fitting relative to DMSO as the negative control and baseline of activity. Using a type of inducible reporter, measures of mRNA for gain or loss-of-signal activity can be used to understand the reporter gene at the transcription factor-level as they relate to the gene HIF1A. Furthermore, this assay endpoint can be referred to as a primary readout, because this assay has produced multiple assay endpoints where this one serves a reporter gene function. To generalize the intended target to other relatable targets, this assay endpoint is annotated to the dna binding intended target family, where the subfamily is basic helix-loop-helix protein.
Human liver HepG2 cells are transiently transfected with multiple reporter transcription units (MRTUs) in 6-well plates using FuGene 6 reagent (Roche; 3 ml FuGene/1 mg DNA). The MRTU constructs are regulated by a cis-regulating element (promoter). […] A major difference between the CIS and TRANS system is that in CIS activities of endogenous TFs are measured, whereas the TRANS assay evaluates changes in activities of exogenous, chimeric NR-Gal4 proteins. […] At the end of 24 hour incubation, total RNA was isolated using TriZol reagent (Invitrogen). The isolated RNA is then reverse-transcribed using oligo(dT) primer and Mo-MLV reverse transcriptase (Invitrogen) with DNAse I (Ambion) treatment for 30 min. The one-tenth of the produced cDNA was amplified by PCR using Taq DNA polymerase (Invitrogen) and two reporter sequence-specific primers. The PCR products were fluorescently labeled by primer extension with 6-arboxyfluorescein (6-FAM) 5'-labeled reporter sequence-specific primer (2 min at 95 C, 20 s at 68 C and 10 min at 72 C) and these products were digested with 5U of HpaI (New England Biolabs) for 2h at 37 C. The fragments were purified using Qiaquick PCR columns (Qiagen), analyzed on an ABI 3130xL genetic analyzer (Applied Biosystems) with peak positions identified by using a set of X-rhodamine (ROX)-labeled MapMarker1000 molecular weight standards (BioVentures). The raw capillary electrophoresis data was processed using Attagraph software (Attagene).

Hypoxia-inducible factor 1-alpha (Homo sapiens), sequence (Q16665 whole entry, looked up): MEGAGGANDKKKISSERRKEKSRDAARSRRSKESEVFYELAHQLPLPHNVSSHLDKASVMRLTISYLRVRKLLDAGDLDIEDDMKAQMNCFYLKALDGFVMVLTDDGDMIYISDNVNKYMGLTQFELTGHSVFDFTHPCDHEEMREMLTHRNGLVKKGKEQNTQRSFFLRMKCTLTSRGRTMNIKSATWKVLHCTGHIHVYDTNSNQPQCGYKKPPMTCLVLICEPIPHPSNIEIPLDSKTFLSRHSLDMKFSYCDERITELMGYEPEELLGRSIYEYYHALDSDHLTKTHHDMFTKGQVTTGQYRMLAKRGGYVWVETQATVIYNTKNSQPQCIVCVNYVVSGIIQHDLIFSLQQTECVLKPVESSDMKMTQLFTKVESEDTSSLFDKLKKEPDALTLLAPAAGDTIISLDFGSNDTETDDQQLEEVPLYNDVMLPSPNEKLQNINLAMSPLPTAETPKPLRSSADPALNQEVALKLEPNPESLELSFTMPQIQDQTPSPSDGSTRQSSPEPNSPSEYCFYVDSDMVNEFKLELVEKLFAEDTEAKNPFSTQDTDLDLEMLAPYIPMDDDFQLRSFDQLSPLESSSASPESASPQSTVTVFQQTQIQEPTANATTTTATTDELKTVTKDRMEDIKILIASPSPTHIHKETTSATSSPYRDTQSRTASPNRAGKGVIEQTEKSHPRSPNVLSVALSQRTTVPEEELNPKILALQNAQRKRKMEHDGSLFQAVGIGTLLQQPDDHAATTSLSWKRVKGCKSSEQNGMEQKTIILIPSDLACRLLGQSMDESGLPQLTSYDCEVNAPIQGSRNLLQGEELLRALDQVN

**Q.** How did the outcome turn out when CCCC(=O)C(C)=O was run?
**A.** inactive

**Q.** CC1(C)[C@H]2CC[C@]1(C)[C@H](O)C2 was tested. Which outcome did it give?
**A.** inactive

**Q.** CCCCCCCCCOC(C)=O was tested. Which outcome did it give?
**A.** inactive

**Q.** NC(=O)Nc1ccc(Cl)cc1 was tested. Which outcome did it give?
**A.** inactive

**Q.** For CC(C)(COC(=O)c1ccccc1)COC(=O)c1ccccc1, which AC50 is on record?
**A.** 47.2 µM (active)

**Q.** Which outcome does the source give for Cc1ccc(C(=O)O)o1 here?
**A.** inactive

**Q.** For NCCCCCCN, which outcome is on record?
**A.** inactive

**Q.** For O=c1[nH]c(=O)n([C@H]2CCCO2)cc1F, which outcome is on record?
**A.** inactive

**Q.** OCCN1CCNCC1 was tested. Which outcome did it give?
**A.** inactive

**Q.** Nc1ccc(S(=O)(=O)O)c(N)c1 was tested. Which outcome did it give?
**A.** inactive

**Q.** How did the outcome turn out when CC(CC(C)(C)C)CC(C)(C)CC(C)(C)C (stereo not given) was run?
**A.** inactive

**Q.** Which outcome does the source give for OCCOc1cccc(OCCO)c1 here?
**A.** inactive

**Q.** With Nc1cc([N+](=O)[O-])ccc1Cl as the compound, how does the outcome read?
**A.** inactive

**Q.** CCc1ccc(C=O)cc1 was tested. Which outcome did it give?
**A.** inactive

**Q.** For O=Nc1ccc(Nc2ccccc2)cc1, which AC50 is on record?
**A.** 33.4 µM (active)

**Q.** BrC1CCC(Br)C(Br)CCC(Br)C(Br)CCC1Br (stereo not given) was tested. Which outcome did it give?
**A.** inactive

**Q.** Cc1ccc(O)c(C(C)(C)C)c1 was tested. Which outcome did it give?
**A.** inactive

**Q.** With COc1nc(C)nc(N)n1 as the compound, how does the outcome read?
**A.** inactive

**Q.** O=C(Cl)c1cccc(C(=O)Cl)c1 was tested. Which outcome did it give?
**A.** inactive

**Q.** With CCC(=O)/C=C/C1C(C)=CCCC1(C)C (stereo not given) as the compound, how does the outcome read?
**A.** inactive

**Q.** Which AC50 does the source give for CCCCC/C=C/C=C/C=O here?
**A.** 100 µM (active)

**Q.** Which outcome does the source give for CC(=O)O[C@H](CC(=O)[O-])C[N+](C)(C)C here?
**A.** inactive

**Q.** For C=C(C)[C@@H]1CC[C@@H](C)C[C@@H]1O, which outcome is on record?
**A.** inactive

**Q.** For c1ccc2[nH]ccc2c1, which outcome is on record?
**A.** inactive

**Q.** Which outcome does the source give for CC(C)[C@H]1CC[C@@H](C)CC1=O here?
**A.** inactive

**Q.** With CC(C)OP(=O)(CP(=O)(OC(C)C)OC(C)C)OC(C)C as the compound, how does the outcome read?
**A.** inactive

**Q.** Cc1ccccc1C=O was tested. Which outcome did it give?
**A.** inactive

**Q.** With CN(C)c1ccc(O)c2c1C[C@H]1C[C@H]3[C@H](N(C)C)C(=O)C(C(N)=O)=C(O)[C@@]3(O)C(=O)C1=C2O as the compound, how does the outcome read?
**A.** inactive

**Q.** With O=S(=O)(O)c1cccc2c(S(=O)(=O)O)cccc12 as the compound, how does the outcome read?
**A.** inactive

**Q.** Nc1cc(N)cc(C(=O)O)c1 was tested. Which outcome did it give?
**A.** inactive

**Q.** O=C(O)c1ccc(C(=O)O)cc1 was tested. Which outcome did it give?
**A.** inactive

**Q.** With CCCCCC=CCC(=O)OC as the compound, how does the outcome read?
**A.** inactive

**Q.** For Cc1ccc(C(C)C)cc1O, which outcome is on record?
**A.** inactive

**Q.** How did the AC50 turn out when COc1cc2ncnc(Nc3cccc(Cl)c3)c2cc1OC was run?
**A.** 11.4 µM (active)

**Q.** CCCCOCCOCCSC#N was tested. Which outcome did it give?
**A.** inactive

**Q.** With [Ca+2] as the compound, how does the outcome read?
**A.** inactive

**Q.** For O=C=NC1CCC(CC2CCC(N=C=O)CC2)CC1 (stereo not given), which outcome is on record?
**A.** inactive

**Q.** How did the outcome turn out when CCCCCC(=O)OCCc1ccccc1 was run?
**A.** inactive

**Q.** How did the AC50 turn out when CCO[Si](CCCS)(OCC)OCC was run?
**A.** 28.4 µM (active)

**Q.** How did the AC50 turn out when Cc1ccc2sc3cccc(C)c3c2c1 was run?
**A.** 52.9 µM (active)
